# Values joined by “and” are separate entries in the source; they are usually repeats but may differ in a detail not shown here. Equal values may be shown once. Records with an inconclusive call do not appear. A call without a number means that no potency is given here. More than one record can exist for a structure, and the calls need not agree. Active and inactive are the calls of the source. Unless noted, calls come from the whole dose curve; as a rule, active = well fitted curve in the direction sought with a large enough effect; inconclusive = small, poorly fitted or top-dose-only effect, or another doubt; inactive = no such curve, though single readings can be large; an effect the other way counts as inactive or inconclusive.
# How the values were obtained:
# [1] = Cell Viability - LYMP2-026 (AID 989); conditions: LYMP2-026 lymphoblastoid cell viability, qHTS; series mostly up to 92.2 µM;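 note: cells exposed to compound for 24 h at 37 °C; nearly all actives have a fitted effect of over 50% in size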
# Summary of the method: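 Cells are seeded at 2500 per well and held 5 hr at 37 C. Compounds are added in concentration series for 24 hr, then CellTiter-Glo reagent is applied and luminescence read.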
# [2] = Cell Viability - LYMP1-002 - Assay at 40 hr (AID 994); conditions: LYMP1-002 lymphoblastoid cell viability; series mostly up to 92.2 µM; note: nearly all actives have a fitted effect of over 60% in size; note: potency is the fitted concentration of half-maximal effect
# Summary of the method: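 Cells are plated at 2500 per well and rested 5 hr at 37 C. Compounds are added and incubated 40 hr at 37 C. CellTiter-Glo reagent is added for 30 min at room temperature before luminescence is read.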
# [3] = qHTS Assay for Lipid Storage Modulators (AID 1519; calls by dose curve; note: potency is the fitted concentration of half-maximal effect); conditions: Drosophila S3 cells, BODIPY lipid droplet/cell ratio, laser cytometry, cells loaded with oleic acid
# Summary of the method: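 Cells seeded at 5,000 per well were treated with compounds over a concentration series and loaded with oleic acid (400 uM, as added). Lipid droplet fluorescence (488 nm excitation, 500-530 nm channel) was read by laser-scanning cytometry and normalized to 20 uM Triacsin C.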
# [4] = Cell Viability - LYMP2-022 (AID 987); conditions: LYMP2-022 lymphoblastoid cell viability; series mostly up to 92.2 µM; note: nearly all actives have a fitted effect of over 55% in size; note: potency is the fitted concentration of half-maximal effect
# Summary of the method: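 Cells were seeded at 2500 per well, rested 5 hr at 37 C, and treated with titrated compounds for 24 hr at 37 C. Cellular ATP was then quantified by luciferase luminescence, and AC50 values were derived from Hill-modelled concentration-response curves.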
# [5] = Cell Viability - LYMP2-024 (AID 988); conditions: LYMP2-024 lymphoblastoid cell viability; series mostly up to 92.2 µM; note: nearly all actives have a fitted effect of over 60% in size; note: potency is the fitted concentration of half-maximal effect
# Summary of the method: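 qHTS cytotoxicity, human lymphoblastoid line, complete medium; 24 h cpd treatment, 37 C; CellTiter-Glo ATP luminescence readout; tetraoctylammonium bromide positive control; AC50 via Hill fit.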
# [6] = Cell Viability - LYMP1-002 - Assay at 24 hr (AID 993); conditions: LYMP1-002 lymphoblastoid cells viability; series mostly up to 92.2 µM; note: potency is the fitted concentration of half-maximal effect
# Summary of the method: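 Acute toxicity is measured as concentration-dependent loss of cellular ATP in a human lymphoblastoid line (Coriell LYMP1-002) after 24 h treatment in complete medium. ATP is quantified by luciferase luminescence and AC50 derived by Hill modelling.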
# [7] = target: Alpha-galactosidase (Coffea arabica) (UniProt Q42656); assay: Counterscreen for Glucocerebrosidase Inhibitors: qHTS Assay for Coffee Bean alpha-Galactosidase at pH 5.9 (AID 998); conditions: coffee bean alpha-galactosidase enzyme assay; series mostly up to 76.9 µM
# Summary of the method: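 Fluorogenic 4-MU substrate hydrolysis, 80 uM substrate and 2 nM coffee bean alpha-galactosidase, pH 5.9 citrate buffer, 20 min at room temperature, then NaOH/glycine stop. Titration 0.7 nM–77 uM, normalized to no-enzyme and enzyme controls, AC50 via Hill equation.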
# [8] = target: Alpha-galactosidase A (Homo sapiens) (UniProt P06280); assay: Counterscreen for Glucocerebrosidase Inhibitors: qHTS Assay for Human alpha-Galactosidase at pH 4.5 (AID 992); conditions: purified enzyme, fluorogenic substrate; series mostly up to 76.9 µM
# Summary of the method: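 Each compound is preincubated briefly with 2 nM enzyme before substrate addition (80 uM); plates then sit 20 min at ambient temperature, are quenched with 1M NaOH/1M glycine, and read fluorometrically.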
# [9] = target: alpha-glucosidase (Oryza sativa, rice) (UniProt Q653V4); assay: Counterscreen for Glucocerebrosidase Inhibitors: qHTS Assay for Rice alpha-Glucosidase at pH 5.0 (AID 997); conditions: rice alpha-glucosidase enzyme activity; series mostly up to 76.9 µM
# Summary of the method: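 Endpoint fluorogenic assay at pH 5.0: compounds (0.7 nM to 77 uM) titrated against 4 nM rice enzyme and 400 uM 4-MU-alpha-glucoside for 20 min at room temperature; NaOH/glycine stop, read ex 365/em 440 nm, Hill-fitted AC50.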
# [10] = measured here: cell count channel max response
# [11] = measured here: lipid channel max response
# Chain of Alpha-galactosidase (Coffea arabica) (Q42656 whole entry, looked up): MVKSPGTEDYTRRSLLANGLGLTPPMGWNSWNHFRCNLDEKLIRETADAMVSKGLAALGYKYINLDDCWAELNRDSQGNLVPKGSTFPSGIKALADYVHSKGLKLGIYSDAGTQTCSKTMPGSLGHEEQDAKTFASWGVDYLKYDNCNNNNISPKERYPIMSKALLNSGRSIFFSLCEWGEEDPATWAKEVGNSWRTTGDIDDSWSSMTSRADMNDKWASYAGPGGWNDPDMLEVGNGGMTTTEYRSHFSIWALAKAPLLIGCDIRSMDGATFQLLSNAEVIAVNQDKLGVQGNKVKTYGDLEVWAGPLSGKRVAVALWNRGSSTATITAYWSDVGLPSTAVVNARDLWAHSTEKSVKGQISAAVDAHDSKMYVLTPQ
# Chain of Alpha-galactosidase A (Homo sapiens) (P06280 whole entry, looked up): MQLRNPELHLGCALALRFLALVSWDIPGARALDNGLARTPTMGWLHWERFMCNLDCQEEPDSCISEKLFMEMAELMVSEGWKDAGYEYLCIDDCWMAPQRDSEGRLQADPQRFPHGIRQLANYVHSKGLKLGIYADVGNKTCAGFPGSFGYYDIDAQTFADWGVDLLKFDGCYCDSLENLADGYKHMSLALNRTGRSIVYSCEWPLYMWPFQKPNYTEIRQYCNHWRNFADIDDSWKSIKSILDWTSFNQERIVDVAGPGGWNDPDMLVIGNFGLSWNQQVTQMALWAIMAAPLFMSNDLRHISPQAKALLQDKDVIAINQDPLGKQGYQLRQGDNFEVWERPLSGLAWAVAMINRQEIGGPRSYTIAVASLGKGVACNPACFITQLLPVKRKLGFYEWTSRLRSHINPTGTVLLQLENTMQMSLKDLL
smiles,measurement,setting,value
NCC(O)c1ccc(O)cc1 (configuration not stated),outcome,[1],inactive
same,Potency,[2],inactive
CCCC(C)(COC(N)=O)COC(=O)NC(C)C (configuration not stated),outcome,[1],inactive
same,Potency,[2],inactive
O=c1c(O)c(-c2ccc(O)c(O)c2)oc2cc(O)cc(O)c12,Potency,[3],39.8 µM (active)
Oc1ccccc1-c1ccccc1,Potency,[4],inactive
same,Potency,[5],inactive
same,outcome,[1],inactive
same,Potency,[6],inactive
same,Potency,[2],inactive
Clc1ccc(COC(Cn2ccnc2)c2ccc(Cl)cc2Cl)cc1 (configuration not stated),Potency,[6],inactive
same,Potency,[2],50.1 µM (active)
same,"activity change, negative = inhibition",[3]; at 57.5 µM (top of the series),-5.83% (inactive)
same,max response,[3]; [10],-16.9%
same,max response,[3]; [11],-20.8%
Clc1ccc2c(c1)C(N1CCNCC1)=Nc1ccccc1O2,outcome,[7],inactive
CN1CCN(CCCN2c3ccccc3Sc3ccc(C(F)(F)F)cc32)CC1,outcome,[7],inactive
O=c1[nH]c2ccccc2n1C1CCN(CCCC(c2ccc(F)cc2)c2ccc(F)cc2)CC1,outcome,[8],inactive
same,outcome,[9],inactive
same,outcome,[7],inactive
Clc1cccc(N2CCNCC2)c1,outcome,[8],inactive
same,outcome,[9],inactive
same,outcome,[7],inactive
COC(=O)[C@H]1[C@H]2C[C@@H]3c4[nH]c5cc(OC)ccc5c4CCN3C[C@H]2C[C@@H](OC(=O)c2cc(OC)c(OC)c(OC)c2)[C@@H]1OC,outcome,[7],inactive
CC/C(=C(\c1ccccc1)c1ccc(OCCN(C)C)cc1)c1ccccc1,outcome,[7],inactive
CC(=O)Oc1ccccc1C(=O)Nc1ncc([N+](=O)[O-])s1,Potency,[5],39.8 µM (active)
same,Potency,[6],39.8 µM (active)
same,Potency,[2],39.8 µM (active)
CN1CCC(=C2c3ccccc3C=Cc3ccccc32)CC1,outcome,[7],inactive
CNCC(O)c1ccc(O)cc1 (configuration not stated),Potency,[4],inactive
same,Potency,[5],inactive
same,outcome,[1],inactive
same,outcome,[8],inactive
same,Potency,[6],inactive
same,Potency,[2],inactive
same,outcome,[9],inactive
same,outcome,[7],inactive
Clc1ccc(C(c2ccccc2Cl)C(Cl)Cl)cc1 (configuration not stated),outcome,[7],inactive
N[C@@H]1C[C@H]1c1ccccc1,outcome,[8],inactive
same,outcome,[9],inactive
same,outcome,[7],inactive
NCC(CC(=O)O)c1ccc(Cl)cc1 (configuration not stated),outcome,[8],inactive
same,outcome,[9],inactive
same,outcome,[7],inactive
same,"activity change, negative = inhibition",[3]; at 57.5 µM (top of the series),7.61% (inactive)
same,max response,[3]; [10],16.5%
same,max response,[3]; [11],28.7%
Fc1ccc(C(OCCN2CCN(CCCc3ccccc3)CC2)c2ccc(F)cc2)cc1,outcome,[8],inactive
same,outcome,[9],inactive
same,outcome,[7],inactive
same,"activity change, negative = inhibition",[3]; at 25.7 µM (top of the series),-2.3% (inactive)
same,max response,[3]; [10],-18.7%
same,max response,[3]; [11],-16.6%
CN[C@H]1CC[C@@H](c2ccc(Cl)c(Cl)c2)c2ccccc21,outcome,[7],inactive
CC[N+](C)(C)c1cccc(O)c1,outcome,[7],inactive
NN=C(N)N,outcome,[8],inactive
same,outcome,[9],inactive
same,outcome,[7],inactive
same,"activity change, negative = inhibition",[3]; at 57.5 µM (top of the series),1.91% (inactive) and 1.41% (inactive)
same,max response,[3]; [10],12.1% and -0.681%
same,max response,[3]; [11],15.5% and -2.91%
N=c1nc(N2CCCCC2)cc(N)n1O,outcome,[7],inactive
COc1ccc(Cl)cc1C(=O)NCCc1ccc(S(=O)(=O)NC(=O)NC2CCCCC2)cc1,outcome,[7],inactive
CCCN1CCC[C@@H]2Cc3nc(N)ncc3C[C@H]21,outcome,[8],inactive
same,outcome,[9],inactive
same,outcome,[7],inactive
CN1CCN(C2=Nc3cc(Cl)ccc3Nc3ccccc32)CC1,outcome,[7],inactive
same,"activity change, negative = inhibition",[3]; at 25.7 µM (top of the series),0.266% (inactive)
same,max response,[3]; [10],-21%
same,max response,[3]; [11],-18.6%
CC(C)OC(=O)C(C)(C)Oc1ccc(C(=O)c2ccc(Cl)cc2)cc1,outcome,[7],inactive
O=C(CCCN1CCC(O)(c2ccc(Cl)cc2)CC1)c1ccc(F)cc1,outcome,[7],inactive
CCN(CC)CCOC(=O)C1(C2CCCCC2)CCCCC1,outcome,[7],inactive
CCOP(=S)(OCC)Oc1cc(C)nc(C(C)C)n1,Potency,[4],inactive
same,Potency,[5],inactive
same,outcome,[1],inactive
same,Potency,[6],inactive
same,Potency,[2],inactive
N#CC(C#N)=Cc1ccc(O)c(O)c1,outcome,[8],inactive
same,outcome,[9],inactive
same,outcome,[7],inactive
NC12CC3CC(CC(C3)C1)C2,outcome,[7],inactive
OCCOc1ccccc1,Potency,[4],inactive
same,Potency,[5],inactive
same,outcome,[1],inactive
same,Potency,[6],inactive
same,Potency,[2],inactive
c1ccc2c(c1)Nc1ccccc1S2,Potency,[4],inactive
same,Potency,[5],inactive
same,outcome,[1],inactive
same,Potency,[6],inactive
same,Potency,[2],inactive
CN(C)CCC=C1c2ccccc2CCc2ccccc21,outcome,[7],inactive
Oc1ccc(Cl)cc1Cc1ccccc1,Potency,[4],inactive
same,Potency,[5],inactive
same,outcome,[1],inactive
same,Potency,[6],inactive
same,Potency,[2],inactive
Nc1nc2c(ncn2COCCO)c(=O)[nH]1,outcome,[7],inactive
CN(C)C(=O)C(CCN1CCC(O)(c2ccc(Cl)cc2)CC1)(c1ccccc1)c1ccccc1,outcome,[7],inactive
same,"activity change, negative = inhibition",[3]; at 57.5 µM (top of the series),-2.05% (inactive)
same,max response,[3]; [10],-1%
same,max response,[3]; [11],-2.23%
N[C@@H](Cc1ccc(N(CCCl)CCCl)cc1)C(=O)O,Potency,[4],15.8 µM (active)
same,Potency,[5],20 µM (active)
same,Potency,[6],inactive
same,Potency,[2],inactive

# From PubChem BioAssay (NCATS)
